Measured values from PubChem BioAssay AID489025 (Southern Research Specialized Biocontainment Screening …, 2010).
Hit rate of the full screen: of about 2,300 compounds, about 790 (34%) were called active. How the calls were made is not given here. The list shows a part of the results. Entries with a potency or affinity are not part of this list.

assay: THP-1 cell cytotoxicity, dose response, cytotoxicity control for non-replicating M. tuberculosis project (AID 489025); conditions: THP-1 cell viability; series mostly up to 40 µM

Structure (SMILES)	outcome
O=C(COc1cccc2ccccc12)Nc1nc2ccccc2[nH]1	inactive
CCCN(Cc1nnc(-c2ccccc2Cl)o1)C(=O)c1cc([N+](=O)[O-])cc([N+](=O)[O-])c1	inactive
COc1ccc(CCOC(=O)c2ccc(N)c([N+](=O)[O-])c2)cc1	inactive
Cc1ccc(OCC(=O)Nc2ccc([N+](=O)[O-])cc2)cc1	inactive
COc1ccc(C(=O)COC(=O)COc2ccc(C)c(C)c2)cc1	inactive
CC(C)CN(Cc1c(O)ccc2ccccc12)CC(C)C	inactive
Cn1c(=O)c2c(=O)cc(NNC(=O)CC#N)[nH]c2n(C)c1=O	inactive
O=C(C/C=N\OCc1ccc([N+](=O)[O-])cc1)Nc1ccccc1	inactive
CN(CC(=O)Nc1ccc(Cl)cc1)C1CCCCC1	inactive
Cc1ccc(CO/N=C/c2c(O)cc(C)oc2=O)cc1	inactive
Cc1cc(C)n2nc(S(=O)(=O)Nc3c(Cl)cccc3Cl)nc2n1	inactive
CS(=O)(=O)Nc1cccc2cccnc12	inactive
CCSc1nc(O)c(C2OC(=O)c3c2ccc(OC)c3OC)c(=O)n1-c1ccccc1 (stereo not given)	inactive
COc1cc(C=O)ccc1OCCCCOc1ccccc1[N+](=O)[O-]	inactive
COc1cc(/C=C/c2ccc3c([N+](=O)[O-])cccc3n2)ccc1OCC(=O)O	inactive
C=CCN(CC=C)CC(=O)Nc1ccc(S(N)(=O)=O)cc1	inactive
O=C(OCc1ccc([N+](=O)[O-])cc1)c1ccc2ccccc2n1	inactive
N#CC(C(=O)Nc1ccccc1)=C1Nc2ccccc2N1	inactive
CSCCC(=O)N1CCCC(CNC(=O)c2ccc(-c3ccccc3)cc2)C1 (stereo not given)	inactive
Cc1[nH]n(S(=O)(=O)Cc2ccccc2)c(=O)c1N=Nc1ccccc1Cl	inactive
O=C(N/N=C/C=C/c1ccccc1)c1ccncc1	inactive
O=C(NN=C(Cc1ccccc1)Cc1ccccc1)c1ccncc1	inactive
CN1/C(=C\C=N\NC(=O)c2cccnc2)C(C)(C)c2ccccc21	inactive
CCOC(=O)N1CCC(NC(=O)C2CCN(c3nc(-c4ccc(OC)cc4)no3)CC2)CC1	inactive

Structure (SMILES)	outcome
CCOC(=O)C1CCCN(Cc2nc(Cc3ccccc3Cl)no2)C1 (stereo not given)	inactive
CCCNC(=O)OCC12CC3CC(CC(C3)C1)C2	inactive
O=C(CCCOc1ccccc1)OCn1nnc2ccccc2c1=O	inactive
COc1ccccc1N1CCN(C(=O)CCn2c(=O)[nH]c3ccsc3c2=O)CC1	inactive
Cc1ccc(C(=O)COC(=O)c2cccs2)cc1	inactive
Cc1ccc(C(=O)CCC2CCCC2=O)cc1 (stereo not given)	inactive
COc1ccc(-c2[nH]ncc2CN2CCCCCCC2)c(OC)c1	inactive
CC(C)Cc1cc(C(=O)Nc2ccc(F)cc2F)no1	inactive
O=C(Nc1ccc(F)cc1F)c1cc2ccccc2oc1=O	inactive
CCCNC(=O)NC(=O)COc1ccc(-c2ccc(C#N)cc2)cc1	inactive
O=C(COc1ccc(-c2ccccc2)cc1)Nc1cccnc1	inactive
O=C(NC(=S)Nc1ccc(F)cc1)C1CCCCC1	inactive
CC1=CN2C(=N)/C(=C/c3ccc([N+](=O)[O-])o3)C(=O)N=C2S1	inactive
CN(/N=C/c1ccc([N+](=O)[O-])o1)c1ccccc1	inactive
CC(C)[C@H](NC(=O)c1ccc(Br)cc1)C(=O)NC1CCCCC1	inactive
COc1ccc(CCNc2nc(-c3ccccn3)cs2)cc1OC	inactive
c1ccc(Nc2nc(-c3ccccn3)cs2)cc1	inactive
CN1CCN(c2cc3c(cc2F)c(=O)c(C(=O)O)cn3CCF)CC1	inactive
S=C1NC2(CCCC2)N=C1c1ccccc1	inactive
CCOC(=O)c1csc(-c2snnc2C)n1	inactive
COC(=O)COc1cccc(NC(=O)c2ccc(Cl)cc2)c1	inactive
COc1ccc(COC(=O)CCNC(=O)c2ccc(Cl)cc2)cc1	inactive
CNC(=O)COC(=O)c1ccc(-c2nc3ccccc3s2)s1	inactive
CC(C)N1CCc2c(sc(NC(=O)CCS(=O)(=O)c3ccccc3)c2C#N)C1	inactive

Structure (SMILES)	outcome
O=C(COc1ccc2ccccc2c1)NNC(=O)c1cccs1	inactive
Cc1cc(Cl)ccc1OCCCC(=O)NO	inactive
Clc1cccc(CNCCNCc2cccc(Cl)c2)c1	inactive
CC(Cc1cccs1)NC(=O)c1cccc(Cl)c1 (stereo not given)	inactive
Cc1ccc(NC(=O)COc2ccc3c(c2)CCC3)nc1	inactive
CCOC(=O)COc1cc(O)c2c(=O)cc(-c3ccccc3)oc2c1	inactive
COc1ccc(N2C(=O)C(F)(F)C2c2cccc(F)c2)cc1 (stereo not given)	inactive
Cc1cc(C(=O)N/N=C/c2cccc(Cl)c2Cl)no1	inactive
NC(=O)N/N=C\c1cc(Br)ccc1O	inactive
COCCNC(=O)CC(=O)N/N=C/c1cccc(C(=O)OC)c1	inactive
COC(=O)COc1cccc(/C=N/NC(=O)CCSc2ccccc2)c1	inactive
Clc1ccccc1CSc1nnc([C@@H]2CCCN2)o1	inactive
O=C(COC(=O)CCc1c[nH]c2ccccc12)Nc1ccc([N+](=O)[O-])cc1	inactive
CC1N(C)c2cccc3cccc(c23)N1C	inactive
COC(=O)c1cccc(COC(=O)c2cc3ccccc3oc2=O)c1	inactive
Cc1cc(Cl)ccc1NNC(=O)c1c(C)noc1C	inactive
O=C(NN=C1C2CC3CC1CC(Cl)(C3)C2)c1cccs1	inactive
O=[N+]([O-])c1cc(N=Nc2ccc3ccccc3c2)ccc1O	inactive
Clc1cccc(/C=N\Nc2nccs2)c1	inactive
O=C(N/N=C/C=C/c1ccccc1[N+](=O)[O-])c1ccncc1	inactive
O=C(COc1ccccc1)NNc1nc2ccccc2s1	inactive
O=C(NNc1nc2ccccc2s1)Nc1ccc(F)cc1	inactive
Cc1cccc(N2CCN(Cc3ccc([N+](=O)[O-])o3)CC2)c1C	inactive
CCCCOC(=O)c1ccc(NC(=O)c2nn(C)cc2Br)cc1	inactive

Structure (SMILES)	outcome
O=C(N/N=C/c1ccc[nH]1)c1ccncc1	inactive
O=C1NCC(O)=C1C=Nc1ccccc1O	inactive
Cc1[nH]nc2c1C(c1ccc(-c3ccc(Cl)cc3)o1)C(C#N)=C(N)O2 (stereo not given)	inactive
Cc1ccc(NCCC(=O)c2cccs2)cc1Cl	inactive
Nc1ccccc1Nc1ccccc1	inactive
CC1(C)CC(=O)C=C(Nc2ccccc2N)C1	inactive
CSCCOC(=O)COc1ccc(/C=N/NC(=O)c2c(Cl)cnn2C)cc1	inactive
CCOC(=O)CC(NS(=O)(=O)Cc1ccccc1)c1ccc(C)cc1 (stereo not given)	inactive
CCCCC1CCC(C(=O)Nc2ccc(S(=O)(=O)Nc3nccs3)cc2)CC1 (stereo not given)	inactive
COC(=O)COc1ccc(S(=O)(=O)N2CCCCCC2)cc1	inactive
CC1(C)Oc2ccc(NC(=O)C3COc4ccccc4O3)cc2O1 (stereo not given)	inactive
CCc1nnc(NC(=O)c2cc3ccccc3oc2=O)s1	inactive
CC(C)(C)NC(=O)c1ccc(NC(=O)c2ccccc2-c2ccccc2C(=O)O)cc1	inactive
COC(=O)COc1ccc2c(=O)c(-c3ccccc3OC)coc2c1	inactive
O=C(COC(=O)c1cc2ccccc2oc1=O)Nc1ccc(F)cc1F	inactive
O=C(CCSc1ccc(Cl)cc1)NC1CCCC1	inactive
CCc1ccc(NC(=O)COc2ccc3c(c2)OCO3)cc1	inactive
COc1ccc(C(=O)COC(=O)CCC(=O)c2cccs2)cc1	inactive
Cc1nc(C(=O)Nc2ccccc2)sc1C(=O)Nc1ccccc1	inactive
CC1=CC2=NC(=O)/C(=C\c3ccc(OC(=O)c4ccco4)cc3)C(=N)N2O1	inactive
CCOC(=O)c1ccc(COC(=O)c2cc3ccccc3oc2=O)o1	inactive
COc1cccc(OCC(=O)NNC(=O)C(=O)Nc2cccc(C)c2)c1	inactive
Cc1cccc(OCC(=O)NNC(=O)c2cc3ccccc3oc2=O)c1	inactive
O=c1oc(-c2ccccc2[N+](=O)[O-])nc2ccccc12	inactive

Structure (SMILES)	outcome
NC(=O)c1ccc(-c2ccc(Br)cc2)o1	inactive
O=C(NC1=NCCS1)c1ccc(-c2ccc(Cl)cc2)o1	inactive
O=C(NNC(=O)c1ccccc1F)c1ccc(-c2ccc(Cl)cc2)o1	inactive
CCOc1ccc(C(=O)Nc2ccc(N3CCN(C)CC3)cc2)cc1Br	inactive
CC(=O)N1CCN(c2cc3c(cc2F)c(=O)c(C(=O)O)cn3C2CC2)CC1	inactive
CCCCn1c(O)c(/C=C2/C=CC=N2)c(=O)[nH]c1=O	inactive
COC(=O)C(O)(c1ccc(NC(=S)NC(=O)c2ccccc2)cc1)C(F)(F)F (stereo not given)	inactive
CCOC(=O)CCSc1n[nH]c(=S)s1	inactive
COC(=O)CN(C#N)c1nc(N(C)C)nc(N(C)C)n1	inactive
Cc1ccc2nc3c(c(N)c2c1)CCN3c1ccccc1	inactive
O=C(c1cc([N+](=O)[O-])cc([N+](=O)[O-])c1)N(Cc1nnc(-c2ccccc2Cl)o1)C1CC1	inactive
COc1ccc(C(=O)Nc2ccccc2C(=O)N/N=C/c2ccco2)cc1	inactive
CCn1cc(/C=N\NC(=O)c2ccc(F)cc2)cn1	inactive
O=C(COc1ccc2ccccc2c1)N/N=C/c1ccccn1	inactive
O=C(COc1ccccc1)Nc1ccc(F)cc1	inactive
COc1ccc(C2=NC(=O)/C(=C\c3cc(OC)c(OC)c(OC)c3)O2)cc1	inactive
CSc1nnc(Cc2ccc3c(c2)OCO3)o1	inactive
Oc1ccccc1-c1nnc(COc2ccccc2)o1	inactive
Cc1ccc(-c2nnc(-c3ccccc3)o2)cc1	inactive
Cc1cc(C)cc(NC(=O)CCc2ccc(C)o2)c1	inactive
Cn1c(=O)c(Oc2ccc(F)cc2)c(O)c2ccccc21	inactive
Nc1nnc(SCCCC(=O)c2ccc(Br)cc2)s1	inactive
CC(C)(C)c1cc(CN2CCC(O)CC2)cc(C(C)(C)C)c1O	inactive
Cc1cc(C(=O)NNc2cc(Cl)ccc2Cl)no1	inactive
